AmpC inh detg: qHTS Inhibitors of AmpC Beta-Lactamase (assay with detergent). P00811. AmpC hydrolysis of nitrocefin, absorbance 480 nm, 0.01% Triton. Potency, µM (series often up to 114 µM), without a hit: at the top dose activity change, negative = inhibition, usual class: inhibitors. 370,000 tested, 0.041% active. AID 485294, 2010;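 also: 0% = no-compound wells and -100% = no-enzyme wells; nearly all actives have a fitted effect of over 25% in size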
Target sequence (P00811 whole entry, looked up): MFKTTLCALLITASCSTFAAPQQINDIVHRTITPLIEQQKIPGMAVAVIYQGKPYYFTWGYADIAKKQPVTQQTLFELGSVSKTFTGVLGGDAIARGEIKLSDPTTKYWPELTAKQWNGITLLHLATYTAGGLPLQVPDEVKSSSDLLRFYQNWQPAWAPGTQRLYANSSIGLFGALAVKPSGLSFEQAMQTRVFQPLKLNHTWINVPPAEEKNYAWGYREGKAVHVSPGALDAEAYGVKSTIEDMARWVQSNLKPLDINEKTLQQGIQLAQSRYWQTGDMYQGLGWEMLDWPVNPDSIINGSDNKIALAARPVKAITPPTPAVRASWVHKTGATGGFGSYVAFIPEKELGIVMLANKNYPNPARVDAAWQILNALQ
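20 mM phosphate pH 7.0 + 0.01% (detergent screen) or 0.0001% Triton X-100; 5.3 nM AmpC reagent; cpd preinc 15 min RT; nitrocefin (800 uM stock) to start; A480 q20 s × 4 min; Activity was normalised to no-enzyme and no-compound control wells.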
AmpC no deterg: qHTS Inhibitors of AmpC Beta-Lactamase (assay without detergent) | Potency, µM (highest dose often 57.1 µM), for the others: at the top dose activity change, negative = inhibition, most hits filed as inhibitors | 330,000 tested, 0.52% active | AID 485341, 2010 | AmpC nitrocefin hydrolysis, absorbance 480 nm, 0.0001% Triton | P00811;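 also: plate controls were no compound for no effect and no enzyme for full effect; nearly all actives have a fitted effect of over 20% in size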
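20 mM phosphate pH 7.0 + 0.01% (detergent screen) or 0.0001% Triton X-100; 5.3 nM AmpC reagent; cpd preinc 15 min RT; nitrocefin (800 uM stock) to start; A480 q20 s × 4 min; Activity was normalised to no-enzyme and no-compound control wells.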
Sm TGR inh: qHTS Assay for the Inhibitors of Schistosoma Mansoni Peroxiredoxins | purified TGR, DTNB reduction, TNB absorbance 405 nm | 360,000 tested, 3% active | Potency, µM (top dose mostly 114 µM), inactives show top-dose activity change, negative = inhibition, actives largely listed as inhibitors | Schistosoma mansoni thioredoxin glutathione reductase (TGR), Q962Y6; also: nearly all actives have a fitted effect of over 60% in size
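First, TGR (20 nM dispensed) and NADPH were mixed with compound. Second, a 15 min room-temperature incubation followed. Third, further NADPH and then DTNB were added to start the reaction. Finally, TNB absorbance was monitored kinetically.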
* marks the source's active call; other numbers are inactive results; ? = inconclusive; / = no result given; [ ] = another dose, or the depositor's remark. Compounds with a hit are over-represented: about 3.3% of the library has one in this group of screens. Calls follow the shape of the dose curve; as a rule, active = well fitted curve in the direction sought with a large enough effect; inconclusive = small, poorly fitted or top-dose-only effect, or another doubt; inactive = no such curve, though single readings can be large; an effect the other way counts as inactive or inconclusive. Unless noted, % is scaled to controls: 0 for no effect and ±100 for the full control effect; potency is read from the fitted curve at half-maximal effect.

SMILES	AmpC inh detg	AmpC no deterg	Sm TGR inh
Cc1cnc(C(=O)Nc2cccc3ncccc23)cn1	1.8%	-18.3%	3.1%
C=CCOC(=O)Nc1ccc(Cl)cc1NC(=O)OCC=C	?	-15.4%	18.1%
COc1ccc(OCC(=O)N2CCC3(CC2)CC(=O)c2ccccc2O3)cc1	-9.9%	25.9%	-2.9%
CCCOc1ccc(C(=O)Nc2ccc(Cl)c(-c3nc4ncccc4o3)c2)cc1	11.8%	/	2.8%
Cc1ccc(S(=O)(=O)Nc2nc3ccccc3nc2NCc2ccco2)cc1	-10.1%	-36.0%	12.6µM*
CCCSc1cc(NCCOC(=O)CCC)c([N+](=O)[O-])c2nonc12	-13.6%	22.1%	2µM*
Cc1ccc(S(=O)(=O)c2nc(-c3ccccc3F)oc2N2CCCCC2)cc1	9.4%	/	44.7µM*
Cc1cccc(CSc2nnc(-c3ccco3)n2C)c1	-8.8%	-13.5%	0.0%
O=C(N/N=C/c1ccc([N+](=O)[O-])o1)c1cn(-c2ccccc2)nc1-c1ccc(Cl)cc1	0.7%	?	-27.3%
CCn1nc(C(=O)N2CCc3ccccc32)c2ccccc2c1=O	?	20.3%	1.2%
O=C(NC1CCCC1)c1cc(-c2cccc(Cl)c2)on1	-11.5%	-22.1%	3.2%
CCOCCn1ccc2c(OCC(=O)NCc3ccccc3)cccc2c1=O	?	-2.8%	1.4%
O=C(CCl)NCCN1C(=O)S/C(=C\c2cccnc2)C1=O	-7.9%	0.8%	39.8µM*
CCCCCCCCNC(CO)(CO)CO	-7.0%	-13.6%	-3.0%
COc1ccc2nc(Cl)c(C3CC(c4ccco4)=NN3C(=O)CCCC(=O)O)cc2c1 (configuration not stated)	4.3%	-14.6%	8.91µM*
Cc1ccc(C)c(NC(=O)c2cc(S(=O)(=O)N3CCCCCC3)ccc2F)c1	0.7%	/	-2.3%
O=S(=O)(NCCc1cn2ccsc2n1)c1ccc(Cl)cc1	1.7%	/	35.5µM*
CCOc1ccc(/C=C/C(=O)c2cc(Br)ccc(=O)c2O)cc1	?	31.6µM*	28.2µM*
CCN(CC)c1nn2c(=O)c(C(=O)NCCc3ccccc3C)cnc2s1	4.5%	/	-4.5%
Cn1c(=O)c(C(=O)COC(=O)c2cc(-c3ccco3)nc3ccccc23)c(N)n(CC2CC2)c1=O	?	36.7%	3.55µM*
COc1ccc(C(=O)CSc2nnc(-c3cccnc3)n2Cc2ccco2)cc1	?	-4.0%	56.2µM*
Cc1ccc(N(Cc2cc(=O)[nH]c3ccccc23)C(=O)CCl)c(C)c1	1.3%	-21.5%	12.6µM*
CCOCCc1nnc(NC(=O)C(=O)c2cc(C)n(-c3cccc(C)c3)c2C)s1	-4.7%	/	7.9%
CCN(CC)C(=O)c1c(NC(=O)c2ccccc2)sc(C)c1C	?	-17.0%	-22.4%
Cc1ccc(C(=O)NC(NC(=S)Nc2ccc(S(N)(=O)=O)cc2)C(Cl)(Cl)Cl)cc1 (configuration not stated)	?	-27.5%	3.0%
SMILES	AmpC inh detg	AmpC no deterg	Sm TGR inh
CCOC(=O)c1sc(NC(=O)CN2C(=O)NC3(CC(C)CC(C)(C)C3)C2=O)cc1C (configuration not stated)	3.2%	-6.1%	7.3%
COc1ccc(-c2cc(OC(=O)c3ccc(F)cc3)c3c(C)oc(C)c3c(=O)c2)cc1	-9.5%	-38.2%	35.5µM*
O=C(CN1CCSc2ccccc21)N1CCCCC1	18.4%	/	1.8%
O=C(C1=C(O)C(=O)N(Cc2ccco2)C1c1cccnc1)c1cc2ccccc2o1 (configuration not stated)	-2.1%	-16.6%	25.1µM*
O=S(=O)(c1ccccc1)c1nc(-c2ccccc2F)oc1N1CCOCC1	6.2%	/	-12.1%
Nc1cc(N)c(OCC(F)(F)F)cc1OCC(F)(F)F	-14.2%	-14.2%	1.12µM*
C=Cc1ccc(C2=CC(=O)C[C@H](c3ccc(OC)cc3)C2)cc1	-9.4%	-16.2%	2.5%
O=C(CSc1nc2ccccc2n1CCc1ccccc1)N1CCOCC1	-18.0%	81.2%	0.7%
C#Cc1ccc(C(=O)Nc2ccc(N3CCC(C)CC3)c(C(N)=O)c2)cc1	3.3%	-31.7%	5.7%
COc1ccccc1CNC(=O)c1ccc2c(c1)N(Cc1cc(C)ccc1C)C(=O)c1ccccc1S2	-1.1%	/	5.1%
C=CCn1c(SCC(=O)Nc2ccccc2C)nc2sc(C)c(C)c2c1=O	-2.3%	-15.9%	-3.9%
Oc1ccc(O)c(Cc2nc3ccccc3s2)c1	1.6%	-41.9%	50.1µM*
Cn1c(NCCCO)nc2c1c(=O)n(Cc1ccccc1F)c(=O)n2C	-15.7%	-10.4%	6.1%

Source: PubChem BioAssay (National Center for Advancing Translational Sciences (NCATS))
